Assay results published in PubChem BioAssay AID1508622 (National Center for Advancing Translational Sciences (NCATS), 2021).
Active and inactive are the calls of the source. Calls follow the shape of the dose curve; as a rule, active = well fitted activation curve with a large enough effect; inconclusive = small, poorly fitted or top-dose-only effect; inactive = no such curve, though single readings can be large or run the other way.

Test: Confirmatory qHTS for Identification of Small Molecule Activators of Huntingtin-Antisense Promoter Activity
Details: HEK293 HTT-AS promoter firefly luciferase reporter, 24 h; series mostly up to 57.5 µM
Outline: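 HEK293 luciferase reporter cells, 2,500/well, cultured 24 h, then exposed to compounds at up to 57.5 uM final for 24 h at 37C. Firefly luciferase luminescence read; normalized to vehicle (0%) and zero RLU (-100%).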

Potency, inactive:
Cc1ccc(SCc2nc(-c3ccc(C(=O)NCC(C)c4ccccc4)cc3)oc2C)cc1 (centres undefined)
COc1ccc(NC(=O)CN2CCCN(S(=O)(=O)c3ccc(Br)cc3)CC2)c(OC)c1
Cc1c(Cl)cccc1-n1ncc(C(=O)Nc2ccc(F)cc2F)c1C1CCN(C(=O)OC(C)(C)C)CC1
Cc1ccc(NC(=O)c2cc(S(=O)(=O)N3CCc4ccccc43)ccc2F)cc1Cl
CC(C)c1ccc(CNC(=O)c2ccc(N3CCCC3)c(NC(=O)NCc3ccc(F)cc3)c2)cc1
O=S(=O)(NCC(c1ccco1)N1CCN(c2ccc(F)cc2)CC1)c1cc(F)ccc1F (centres undefined)
Cc1ccc(C(C)C)c(OCCn2cc(C(=O)c3ccco3)c3ccccc32)c1
COc1cc(NC(=O)c2cnc3c(-c4ccc(F)cc4)c(C)nn3c2C)cc(OC)c1
Cc1cccc(NC(=O)c2c(NC(=O)C(F)(F)F)sc3c2CCCCC3)c1
CCCCN(C)CCCNC(=O)Cn1ncc2c3ccccc3n(Cc3ccccc3F)c2c1=O
Cc1csc2nc(COC(=O)c3ccccc3NC(=O)c3ccccc3Cl)cc(=O)n12
COc1ccc(CCNC(=O)c2c(C)nn(-c3ccc(F)cc3)c2-n2cccc2)cc1OC
O=C(Nc1cc(Cl)cc(Cl)c1)c1ccc(F)c(S(=O)(=O)N2CCc3ccccc32)c1
COc1ccc(C2=C(C)C(=O)N(Cc3ccc(C(=O)Nc4cccc(F)c4)cc3)S2(=O)=O)cc1
Cc1ccc(Cl)cc1N1CCN(C(=O)c2cccn2-c2nnc(N3CCCCC3)s2)CC1
Cc1cccc(NS(=O)(=O)c2ccc3c(c2)CCN3C(=O)C2CCC2)c1
COc1ccc(CCNC(=O)c2ccc3c(c2)CCN3S(=O)(=O)c2ccc(Cl)cc2)cc1
Cc1cccc(C(=O)Nc2nc(-c3nnn(-c4cc(F)ccc4F)c3C)ns2)c1
Cn1c(COc2ccccc2C(C)(C)C)nc2ccccc21
CO[C@H]1C=CC=C(C)C(=O)NC2=CC(=O)C(NCCN(C)C)=C(C[C@@H](C)C[C@H](OC)[C@@H](O)[C@@H](C)C=C(C)[C@@H]1OC(N)=O)C2=O
Cc1nc(-c2ccc(Cl)cc2)sc1CCNC(=O)Cc1ccc(F)cc1
Cc1ccc(NCc2cccn2-c2nnc(N3CCC(C(=O)NC(C)C)CC3)s2)cc1
CCCCN1CC(c2nc3ccccc3n2CCCCOc2ccc(C)c(C)c2)CC1=O (centres undefined)
CSc1ccc(CCNc2ncnc3onc(C)c23)cc1
CCCc1cc(N2CCN(c3ccc(OC)cc3)CC2)n2cnnc2n1
Cc1cc(Nc2sc(C(=O)c3ccc(F)cc3)c(N)c2C(=O)Nc2ccc(F)cc2)ccc1Cl
CC(=O)N1CCCc2cc(S(=O)(=O)N(C)CC(=O)Nc3cccc(Cl)c3C)ccc21
CC1Cc2cc(S(=O)(=O)NCc3ccc(F)cc3)ccc2N1C(=O)C1CCC1 (centres undefined)
COc1ccc(Nc2nc(-c3ccc(C)cc3)nc3ccccc23)c(OC)c1
Cc1ccc(Cl)cc1-n1ncc2c(Nc3cccc(C)c3C)ncnc21
CCOC(=O)C1CCC(CN(Cc2ccc(Cl)cc2)S(=O)(=O)c2cc(Cl)cc(Cl)c2)CC1 (centres undefined)
COC(=O)C1=C(C)NC(C)=C(C(=O)OCC(C)=O)C1c1ccccc1[N+](=O)[O-] (centres undefined)
COc1ccccc1CCNC(=O)c1ccc(-c2nc(CSc3ccc(C)cc3)c(C)o2)cc1
COc1ccc(S(=O)(=O)NCCc2cc3ccc(C)c(C)c3[nH]c2=O)cc1
CN1C(=O)c2ccccc2Sc2ccc(NC(=O)NCc3ccc(Cl)cc3)cc21
N#CCNC(=O)c1ccc(-c2ccnc(Nc3ccc(N4CCOCC4)cc3)n2)cc1
CCc1nc2ccc(C(=O)NCCc3ccc(OC)cc3OC)cc2nc1CC
CCc1cccc(C)c1NC(=O)COCc1cc(-c2ccc3c(c2)OCO3)on1
CC(C)c1ccc(NC(=O)c2cnc3sc(N4CCCC4)nn3c2=O)cc1
